# Data: PubChem BioAssay (Tox21)
# Results filed as inconclusive are left out. Where a call stands in place of a potency, no number is given. Calls of active or inactive are those of the source. The call rests on the fitted dose curve; in most records, active means well fitted cell-killing curve with a large enough effect in the repeat runs; inconclusive means weak or mixed curves, or effect the other way; inactive means flat fitted curve, though single readings scatter.
# Tests used:
# [1] = cAMP Responsive Elements (CRE) small molecule antagonists, cell-based qHTS assay: qHTS cell viability counter screen (AID 2060913); further: nearly all actives have a fitted effect of over 40% in size
# Method in brief: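 CRE-bla HEK293T cells were seeded in assay medium with 10% dialyzed FBS, incubated 18 hrs at 37 C, then exposed to compounds plus 0.25 uM final NKH477 for 3 hrs. Viability was read by CellTiter-Glo luminescence after 30 min, in the same wells.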
# [2] = cAMP Responsive Elements (CRE) small molecule agonists, cell-based qHTS assay: qHTS cell viability counter screen (AID 2060914); further: nearly all actives have a fitted effect of over 50% in size
# Method in brief: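 Cytotoxicity was measured as ATP luminescence (CellTiter-Glo, 30 min at room temperature) in the same wells as the CRE-bla FRET read-out. HEK293T CRE-bla cells had 3 h compound exposure at 37C/5% CO2.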
SMILES,Potency [1],Potency [2]
Nc1ccc(F)cc1F,inactive,inactive
O=C=NCC1CCCC(CN=C=O)C1 (configuration not stated),inactive,inactive
CCCCC/C=C/CC(=O)OC,inactive,inactive
O=C(O)CCCCCCCCCCC(=O)O,inactive,inactive
CCC(=O)O,inactive,inactive
CCOC(=O)c1ccc(O)cc1,inactive,inactive
CC[C@@H](CO)NCCN[C@@H](CC)CO,inactive,inactive
O=[N+]([O-])c1ccc(F)cc1F,inactive,inactive
CCCc1ncc(C[n+]2ccccc2C)c(N)n1,inactive,inactive
OCCN1CCN(CCCN2c3ccccc3Sc3ccc(C(F)(F)F)cc32)CC1,inactive,inactive
Cc1ccc2c(Br)cc(Br)c(O)c2n1,inactive,inactive
OC[C@H]1O[C@@H]2O[C@H]3[C@H](O)[C@@H](O)[C@@H](O[C@H]4[C@H](O)[C@@H](O)[C@@H](O[C@H]5[C@H](O)[C@@H](O)[C@@H](O[C@H]6[C@H](O)[C@@H](O)[C@@H](O[C@H]7[C@H](O)[C@@H](O)[C@@H](O[C@H]8[C@H](O)[C@@H](O)[C@@H](O[C@H]1[C@H](O)[C@H]2O)O[C@@H]8CO)O[C@@H]7CO)O[C@@H]6CO)O[C@@H]5CO)O[C@@H]4CO)O[C@@H]3CO,inactive,inactive
CCCCCC[C@@H](O)C/C=C\CCCCCCCC(=O)OCC(O)CO (some centres not stated),inactive,inactive
O=[Si]=O,inactive,inactive
COCCOCCOCCOCCO,inactive,inactive
O=C(c1cc(O)c(O)c(O)c1)c1ccc(O)c(O)c1O,inactive,inactive
CCN(CC)CCOC(=O)C(c1ccccc1)C1CCCCC1 (configuration not stated),inactive,inactive
CCCCCCCC(=O)OC,inactive,inactive
CCCCCCCCOCCCN,inactive,inactive
Cc1ccc(C)c(S(=O)(=O)O)c1,inactive,inactive
CC(C)(C)c1ccccc1,inactive,inactive

SMILES,Potency [1],Potency [2]
COc1ccc(Br)c(C)c1,inactive,inactive
O=C1c2ccccc2C(=O)c2cc(O)ccc21,inactive,inactive
CN(C)CCOC(c1ccccc1)c1ccc(Br)cc1 (configuration not stated),inactive,inactive
O=C1OC(=O)c2cc([N+](=O)[O-])ccc21,inactive,inactive
O=C(CC(=O)c1ccccc1)c1ccccc1,inactive,inactive
COc1ccc(-c2ccc3cc(C(=O)O)ccc3c2)cc1C12CC3CC(CC(C3)C1)C2,inactive,inactive
CCN(Cc1cccc(S(=O)(=O)O)c1)c1ccccc1,inactive,inactive
CC/C=C\CCCCCO,inactive,inactive
CC(=O)OC1CC(C)OC(C)O1 (configuration not stated),inactive,inactive
CC1=C(C)C(=O)C(C(CCCCCC(=O)O)c2ccccc2)=C(C)C1=O (configuration not stated),inactive,inactive
CCCCC/C(=C\c1ccccc1)CO,inactive,inactive
C=CC/C=C/C,inactive,inactive
CCN(CC)C(=O)c1ccc(O)c(OC)c1,inactive,inactive
CCc1ccc(O)cc1,inactive,inactive
C[C@]12CC[C@@H]3c4ccc(O)cc4CC[C@H]3[C@@H]1CC[C@H]2O,inactive,inactive
CCCCCC(=O)O[C@]1(C(C)=O)CC[C@H]2[C@@H]3CCC4=CC(=O)CC[C@]4(C)[C@H]3CC[C@@]21C,inactive,inactive
Oc1ccc(Sc2ccc(O)cc2)cc1,inactive,inactive
COc1cc(C)cc(O)c1,inactive,inactive
O=C(c1ccc(F)cc1)C1CCN(CCn2c(=S)[nH]c3ccccc3c2=O)CC1,inactive,inactive
CCCCCCCC(OC)OC,inactive,inactive
O=S(=O)(O)c1ccccc1/C=C/c1ccc(-c2ccc(/C=C/c3ccccc3S(=O)(=O)O)cc2)cc1,inactive,inactive

SMILES,Potency [1],Potency [2]
C=C(C)C(=O)OCCCC,inactive,inactive
O=C1CCCCCCCCCCCCCC1,inactive,inactive
Cc1c[nH]c(=S)[nH]c1=O,inactive,inactive
CC1(C)CCC(C)(C)c2cc(NC(=O)c3ccc(C(=O)O)cc3)ccc21,inactive,inactive
CCCC1CCOC(C)S1 (configuration not stated),inactive,inactive
C/C=C/C(=O)O,inactive,inactive
Cn1sccc1=O,inactive,inactive
[Cl][Pt-2]([Cl])([Cl])[Cl],inactive,inactive
Oc1ccc(/C=C/c2cc(O)cc(O)c2)cc1,inactive,inactive
CC(=O)c1ccc2c(c1)Cc1ccccc1-2,inactive,inactive
CN1C(=O)CC[C@H]1c1cccnc1,inactive,inactive
CCNS(=O)(=O)c1ccc(C)cc1,inactive,inactive
O[C@@H]([C@H](O)[C@H](O)CBr)[C@H](O)CBr,inactive,inactive
CCCCOCCOC(=O)COc1ccc(Cl)cc1Cl,inactive,inactive
CCCCCCCCCCC,inactive,inactive
CO[C@@]1(NC(=O)Cc2cccs2)C(=O)N2C(C(=O)O)=C(COC(N)=O)CS[C@@H]21,inactive,inactive
CCCCCCCCCCCCCCO,inactive,inactive
Cc1cc(C2CCCCC2)n(O)c(=O)c1,inactive,inactive
CC(C)OC(=O)CCC(=O)OC(C)C,inactive,inactive
